Assay results from PubChem BioAssay AID1159580 (chemical genetic matrix, 2015).
Among all 5,500 compounds or so, about 2,000 (36%) were called active. Another 18% or so got no clear call; they are omitted. No stated cut-off is given here; in the data, active means normalized growth mostly below about 0.91 (no sharp cut-off); inconclusive means no clear call, values can overlap the other calls; inactive means mostly above about 0.92. Some of the results follow.

Test: chemical genetic growth profiling, strain panel (AID 1159580);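 further: tested at 20 µM; growth read once vehicle control cultures reached saturation at 30 °C; 1 = growth at the plate median or of vehicle wells; lower values mean less growth of the strain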
Conditions: S. cerevisiae deletion strains, growth OD

Measured: normalized growth

CC(=O)N[C@@H](CC(=O)O)C(=O)O
inactive: locus YAL013W, strain DEP1, active compounds read low 1.01 | locus YAL021C, strain ccr4, active compounds read low 0.998 | locus YAL026C, strain drs2, active compounds read low 1.01 | locus YAL030W, strain snc1, active compounds read low 0.997 | locus YBL061C, strain skt5, active compounds read low 1.01 | locus YBR009C, strain hhf1, active compounds read low 1.01 | locus YBR021W, strain FUR4, active compounds read low 1.02 | locus YBR023C, strain chs3, active compounds read low 1 | locus YBR171W, strain sec66, active compounds read low 1 | locus YBR229C, strain ROT2, active compounds read low 1.01 | locus YBR231C, strain swc5, active compounds read low 0.982 | locus YBR279W, strain paf1, active compounds read low 1 | locus YCL011C, strain gbp2, active compounds read low 1.01 | locus YCL016C, strain dcc1, active compounds read low 1 | locus YCL029C, strain bik1, active compounds read low 1.03 | locus YCL069W, strain vba3, active compounds read low 1.01 | locus YCR088W, strain abp1, active compounds read low 1 | locus YDL005C, strain med2, active compounds read low 0.997 | locus YDL035C, strain GPR1, active compounds read low 1 | locus YDL040C, strain nat1, active compounds read low 1.01 | locus YDL074C, strain BRE1, active compounds read low 1.01 | locus YDL101C, strain DUN1, active compounds read low 1.01 | locus YDL134C, strain PPH21, active compounds read low 1.01 | locus YDL185W, strain tfp1, active compounds read low 1.02 | locus YDL192W, strain arf1, active compounds read low 1.02 | locus YDR001C, strain nth1, active compounds read low 1.01 | locus YDR069C, strain doa4, active compounds read low 1.03 | locus YDR101C, strain arx1, active compounds read low 1.02 | locus YDR137W, strain rgp1, active compounds read low 0.997 | locus YDR150W, strain NUM1, active compounds read low 1.01 | locus YDR159W, strain sac3, active compounds read low 0.969 | locus YDR162C, strain NBP2, active compounds read low 1.01 | locus YDR195W, strain ref2 0.972 | locus YDR297W, strain sur2, active compounds read low 1.02 | locus YDR318W, strain mcm21, active compounds read low 1.01 | locus YDR334W, strain swr1, active compounds read low 1.01 | locus YDR335W, strain msn5, active compounds read low 1.01 | locus YDR388W, active compounds read low 1.01 | locus YDR392W, strain spt3, active compounds read low 0.932 | locus YDR502C, strain sam2, active compounds read low 1.02 | locus YEL003W, strain gim4, active compounds read low 1.01 | locus YEL037C, strain rad23, active compounds read low 1.01 | locus YEL061C, strain CIN8 (second series), active compounds read low 1.01 | locus YEL061C, strain CIN8, active compounds read low 1.01 | locus YER015W, strain faa2, active compounds read low 1.01 | locus YER016W, strain bim1, active compounds read low 1 | locus YER110C, active compounds read low 1.02 | locus YER111C, strain swi4, active compounds read low 1.01 | locus YER155C, strain BEM2 (second series), active compounds read low 0.999 | locus YER155C, strain BEM2, active compounds read low 1.01 | locus YER167W, strain BCK2, active compounds read low 1.01 | locus YFR010W, strain ubp6, active compounds read low 1 | locus YGL078C, strain dbp3, active compounds read low 1.01 | locus YGL086W, strain mad1, active compounds read low 1.01 | locus YGL167C, strain pmr1, active compounds read low 1 | locus YGL173C, strain kem1, active compounds read low 1.02 | locus YGL227W, strain vid30, active compounds read low 1.01 | locus YGL240W, strain doc1, active compounds read low 0.984 | locus YGL248W, strain PDE1, active compounds read low 1 | locus YGL253W, strain hxk2, active compounds read low 1.01 | locus YGR078C, strain PAC10, active compounds read low 1.01 | locus YGR135W, strain pre9, active compounds read low 1.01 | locus YGR229C, strain SMI1, active compounds read low 1.01 | locus YGR252W, strain gcn5, active compounds read low 0.959 | locus YHR013C, strain ard1, active compounds read low 1.01 | locus YHR027C, strain rpn1, active compounds read low 0.993 | locus YHR030C, strain SLT2, active compounds read low 1.01 | locus YHR079C, strain IRE1 (second series), active compounds read low 1.01 | locus YHR094C, strain hxt1, active compounds read low 1.01 | locus YHR129C, strain ARP1, active compounds read low 0.997 | locus YHR142W, strain chs7, active compounds read low 1.01 | locus YHR200W, strain rpn10, active compounds read low 1.02 | locus YIL066C, strain RNR3, active compounds read low 1.02 | locus YIL073C, strain SPO22, active compounds read low 1.02 | locus YIL125W, strain kgd1, active compounds read low 1.01 | locus YIR030C, strain dcg1, active compounds read low 1.03 | locus YJL092W, strain hpr5, active compounds read low 1.01 | locus YJL095W, strain BCK1 (second series), active compounds read low 0.999 | locus YJL095W, strain BCK1, active compounds read low 1.02 | locus YJL115W, strain asf1, active compounds read low 1 | locus YJL129C, strain trk1, active compounds read low 1 | locus YJL134W, strain LCB3, active compounds read low 1.01 | locus YJL154C, strain vps35, active compounds read low 1.01 | locus YJL164C, strain tpk1, active compounds read low 1 | locus YJL166W, strain qcr8, active compounds read low 1.01 | locus YJL168C, strain set2, active compounds read low 1.01 | locus YJL187C, strain SWE1 (second series), active compounds read low 1.01 | locus YJL187C, strain SWE1, active compounds read low 1.03
